Measured values reported in the supplement of paper PMC10849652.
Of roughly 8,800 targets only a part is listed; those with a hit were picked by preference. About 0.5% of all pairs of compound and target were hits.

compound: CN1CC[C@H](c2c(O)cc(O)c3c(=O)cc(-c4ccccc4Cl)oc23)[C@H](O)C1 [alvocidib]; test: log2 fold change, soluble protein after heating vs DMSO (PISA); higher = thermal stabilisation; K562 lysate, 10 uM; active = over 0.2 and 3.5 SD of the protein, either way, in both replicates (recomputed)
Method in brief: (§1)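 Dounce homogenisation of K562 pellets in PBS pH 7.4 with 1 mM MgCl2 produced a crude extract, used at 1 mg/mL protein. Exposure to 10 μM compound lasted 30 min, and aliquots were then heated for 3 min across 48°C-58°C, pooled and brought to 0.5% NP-40 at 4°C. The supernatant after 21,000xg for 90 min was quantified by TMTpro 16plex LC-MS/MS with channel sums equalised. Duplicate values are given as log-two fold change in thermal stability relative to solvent controls.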

Sequence of UniProt Q96S55 (Q96S55 whole entry, looked up): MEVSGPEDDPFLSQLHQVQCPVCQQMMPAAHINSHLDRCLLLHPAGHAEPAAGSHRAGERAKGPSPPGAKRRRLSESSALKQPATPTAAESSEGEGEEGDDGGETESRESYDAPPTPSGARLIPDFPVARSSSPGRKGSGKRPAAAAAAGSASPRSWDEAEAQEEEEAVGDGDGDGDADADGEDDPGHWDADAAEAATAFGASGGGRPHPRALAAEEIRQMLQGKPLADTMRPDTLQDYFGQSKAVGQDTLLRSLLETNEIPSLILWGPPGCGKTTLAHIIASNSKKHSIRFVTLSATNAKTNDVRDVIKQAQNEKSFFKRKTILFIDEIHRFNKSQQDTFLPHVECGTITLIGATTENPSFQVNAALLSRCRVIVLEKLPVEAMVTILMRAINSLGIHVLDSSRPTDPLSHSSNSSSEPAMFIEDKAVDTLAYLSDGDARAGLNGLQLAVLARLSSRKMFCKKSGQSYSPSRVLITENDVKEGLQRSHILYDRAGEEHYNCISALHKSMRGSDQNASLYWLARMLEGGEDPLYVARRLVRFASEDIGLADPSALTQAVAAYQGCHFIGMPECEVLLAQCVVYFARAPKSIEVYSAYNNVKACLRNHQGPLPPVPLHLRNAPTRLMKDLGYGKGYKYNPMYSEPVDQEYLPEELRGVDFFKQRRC
Sequence of UniProt Q70J99 (Q70J99 whole entry, looked up): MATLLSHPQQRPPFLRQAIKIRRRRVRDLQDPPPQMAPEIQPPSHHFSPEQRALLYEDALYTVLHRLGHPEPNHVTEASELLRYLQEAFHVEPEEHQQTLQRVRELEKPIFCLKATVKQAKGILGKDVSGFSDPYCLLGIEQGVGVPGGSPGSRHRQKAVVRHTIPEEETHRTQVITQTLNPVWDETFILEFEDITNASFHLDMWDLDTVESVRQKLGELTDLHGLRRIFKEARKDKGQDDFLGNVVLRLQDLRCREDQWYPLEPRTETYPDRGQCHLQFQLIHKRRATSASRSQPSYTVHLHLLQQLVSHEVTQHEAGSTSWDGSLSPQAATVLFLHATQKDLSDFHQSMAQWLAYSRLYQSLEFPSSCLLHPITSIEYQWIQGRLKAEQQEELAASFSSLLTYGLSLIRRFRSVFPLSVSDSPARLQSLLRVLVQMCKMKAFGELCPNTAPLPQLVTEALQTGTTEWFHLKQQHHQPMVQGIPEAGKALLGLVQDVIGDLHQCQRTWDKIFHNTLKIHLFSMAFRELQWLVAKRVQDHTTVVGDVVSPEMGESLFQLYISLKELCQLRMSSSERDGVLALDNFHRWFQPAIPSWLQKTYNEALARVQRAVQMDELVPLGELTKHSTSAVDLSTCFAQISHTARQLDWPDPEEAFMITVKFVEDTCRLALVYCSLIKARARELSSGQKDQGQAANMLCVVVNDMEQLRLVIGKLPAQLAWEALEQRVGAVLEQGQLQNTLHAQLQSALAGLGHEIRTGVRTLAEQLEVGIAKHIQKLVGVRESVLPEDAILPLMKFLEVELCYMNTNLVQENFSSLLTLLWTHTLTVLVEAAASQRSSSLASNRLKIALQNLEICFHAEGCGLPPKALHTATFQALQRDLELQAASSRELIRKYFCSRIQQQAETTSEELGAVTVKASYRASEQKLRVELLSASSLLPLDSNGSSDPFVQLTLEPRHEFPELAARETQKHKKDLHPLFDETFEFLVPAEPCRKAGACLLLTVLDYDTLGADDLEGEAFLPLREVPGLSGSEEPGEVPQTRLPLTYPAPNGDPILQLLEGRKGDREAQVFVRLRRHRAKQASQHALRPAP
Sequence of UniProt Q9H270 (Q9H270 whole entry, looked up): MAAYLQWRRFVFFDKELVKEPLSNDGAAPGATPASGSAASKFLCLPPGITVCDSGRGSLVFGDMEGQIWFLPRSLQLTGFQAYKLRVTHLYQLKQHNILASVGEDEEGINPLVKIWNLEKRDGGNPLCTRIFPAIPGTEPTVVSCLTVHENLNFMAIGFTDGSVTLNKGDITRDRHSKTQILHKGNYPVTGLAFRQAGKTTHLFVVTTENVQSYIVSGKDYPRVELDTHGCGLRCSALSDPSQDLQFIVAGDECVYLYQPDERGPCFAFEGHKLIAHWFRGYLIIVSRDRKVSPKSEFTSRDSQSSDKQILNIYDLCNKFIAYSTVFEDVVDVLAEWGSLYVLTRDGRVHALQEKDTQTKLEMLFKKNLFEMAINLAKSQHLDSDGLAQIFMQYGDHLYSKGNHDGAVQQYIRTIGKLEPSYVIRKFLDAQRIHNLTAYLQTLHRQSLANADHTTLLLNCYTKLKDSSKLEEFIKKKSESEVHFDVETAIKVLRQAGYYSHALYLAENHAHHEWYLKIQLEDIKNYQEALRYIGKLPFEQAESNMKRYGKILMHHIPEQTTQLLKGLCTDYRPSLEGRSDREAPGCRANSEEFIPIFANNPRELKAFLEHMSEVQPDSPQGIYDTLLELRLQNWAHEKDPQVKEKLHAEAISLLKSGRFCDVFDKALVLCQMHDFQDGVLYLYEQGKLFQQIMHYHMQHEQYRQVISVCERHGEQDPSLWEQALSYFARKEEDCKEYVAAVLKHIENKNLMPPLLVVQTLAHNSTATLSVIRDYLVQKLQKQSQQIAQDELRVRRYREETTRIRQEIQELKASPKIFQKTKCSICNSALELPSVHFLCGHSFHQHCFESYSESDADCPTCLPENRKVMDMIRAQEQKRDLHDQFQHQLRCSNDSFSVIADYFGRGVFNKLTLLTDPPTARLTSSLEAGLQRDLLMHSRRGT
Sequence of UniProt Q9UKW4 (Q9UKW4 whole entry, looked up): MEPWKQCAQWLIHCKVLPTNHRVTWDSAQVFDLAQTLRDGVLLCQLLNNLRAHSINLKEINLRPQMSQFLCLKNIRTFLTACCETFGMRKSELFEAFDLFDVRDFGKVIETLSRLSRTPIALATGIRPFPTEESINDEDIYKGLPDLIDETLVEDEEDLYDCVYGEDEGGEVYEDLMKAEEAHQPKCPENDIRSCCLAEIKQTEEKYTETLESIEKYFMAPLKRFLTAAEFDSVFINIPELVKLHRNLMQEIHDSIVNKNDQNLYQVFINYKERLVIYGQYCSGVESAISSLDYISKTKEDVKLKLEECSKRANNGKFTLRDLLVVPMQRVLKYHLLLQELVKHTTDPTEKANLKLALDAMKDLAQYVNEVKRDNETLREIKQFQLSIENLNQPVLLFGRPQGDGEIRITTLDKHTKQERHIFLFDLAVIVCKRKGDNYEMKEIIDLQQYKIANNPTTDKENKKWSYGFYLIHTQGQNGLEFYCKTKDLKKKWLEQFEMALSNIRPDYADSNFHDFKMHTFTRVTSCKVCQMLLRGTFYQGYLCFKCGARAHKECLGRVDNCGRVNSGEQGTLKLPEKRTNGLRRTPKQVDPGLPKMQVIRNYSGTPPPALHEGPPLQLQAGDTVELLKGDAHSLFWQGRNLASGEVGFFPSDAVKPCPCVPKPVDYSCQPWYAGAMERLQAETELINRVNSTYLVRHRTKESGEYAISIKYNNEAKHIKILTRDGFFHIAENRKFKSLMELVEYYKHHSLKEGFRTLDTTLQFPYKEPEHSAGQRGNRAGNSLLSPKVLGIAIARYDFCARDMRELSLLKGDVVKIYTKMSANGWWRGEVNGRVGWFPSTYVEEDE
Sequence of UniProt Q9Y5J1 (Q9Y5J1 whole entry, looked up): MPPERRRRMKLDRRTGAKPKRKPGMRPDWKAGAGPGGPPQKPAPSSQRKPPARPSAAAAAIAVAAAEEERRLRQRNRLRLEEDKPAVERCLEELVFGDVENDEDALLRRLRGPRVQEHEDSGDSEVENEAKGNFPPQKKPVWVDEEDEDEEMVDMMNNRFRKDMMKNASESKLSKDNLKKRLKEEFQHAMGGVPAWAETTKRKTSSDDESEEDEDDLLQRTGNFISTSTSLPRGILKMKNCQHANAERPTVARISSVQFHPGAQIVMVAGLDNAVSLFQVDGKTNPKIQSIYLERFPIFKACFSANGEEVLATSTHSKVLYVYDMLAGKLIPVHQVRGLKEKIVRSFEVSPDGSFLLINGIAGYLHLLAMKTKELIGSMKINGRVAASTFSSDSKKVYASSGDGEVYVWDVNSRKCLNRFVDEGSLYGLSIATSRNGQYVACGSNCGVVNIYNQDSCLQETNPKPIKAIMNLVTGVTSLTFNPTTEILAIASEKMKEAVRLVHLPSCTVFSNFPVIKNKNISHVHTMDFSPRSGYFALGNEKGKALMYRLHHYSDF
Sequence of UniProt Q9H269 (Q9H269 whole entry, looked up): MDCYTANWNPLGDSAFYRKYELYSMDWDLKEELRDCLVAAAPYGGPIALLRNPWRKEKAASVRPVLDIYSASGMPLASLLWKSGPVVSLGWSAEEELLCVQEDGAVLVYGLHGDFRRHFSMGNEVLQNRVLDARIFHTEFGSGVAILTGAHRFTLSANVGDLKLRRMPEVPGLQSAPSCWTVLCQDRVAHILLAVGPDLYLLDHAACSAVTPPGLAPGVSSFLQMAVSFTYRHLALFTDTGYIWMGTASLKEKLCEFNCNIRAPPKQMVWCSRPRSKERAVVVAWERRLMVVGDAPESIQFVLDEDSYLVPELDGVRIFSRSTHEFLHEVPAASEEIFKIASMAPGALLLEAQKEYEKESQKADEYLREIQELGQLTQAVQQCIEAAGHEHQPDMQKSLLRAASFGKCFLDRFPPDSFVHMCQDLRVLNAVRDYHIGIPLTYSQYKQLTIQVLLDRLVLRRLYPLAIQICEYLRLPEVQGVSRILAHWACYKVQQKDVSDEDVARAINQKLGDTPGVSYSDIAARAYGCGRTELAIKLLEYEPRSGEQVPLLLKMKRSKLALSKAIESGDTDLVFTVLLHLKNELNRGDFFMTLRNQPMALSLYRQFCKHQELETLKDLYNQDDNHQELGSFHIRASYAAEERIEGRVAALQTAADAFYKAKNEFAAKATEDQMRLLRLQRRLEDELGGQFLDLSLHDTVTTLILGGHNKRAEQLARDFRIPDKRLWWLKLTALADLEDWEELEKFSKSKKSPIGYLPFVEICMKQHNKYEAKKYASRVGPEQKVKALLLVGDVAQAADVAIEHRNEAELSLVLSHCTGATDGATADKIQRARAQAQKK

log2 fold change, inactive:
VPS11 (UniProt Q9H270) 0.039
VPS16 (UniProt Q9H269) 0.032
WDR20 isoform 7 (UniProt Q8TBZ3) -0.041
VAV3 isoform 4 (UniProt Q9UKW4) -0.305
WRNIP1 (UniProt Q96S55) 0.005
UNC13D (UniProt Q70J99) 0.015
VARS (UniProt P26640) -0.003
UTP18 (UniProt Q9Y5J1) 0.009

compound: CN1CCc2c(c3ccccc3n2Cc2ccc(C(=O)NO)cc2)C1 [Tubastatin A]; test: as above
Method in brief: as §1

log2 fold change, inactive:
YES1 (UniProt P07947) 0.171
XAB2 (UniProt Q9HCS7) -0.039
VCPIP1 (UniProt Q96JH7) -0.026
ZC3H13 (UniProt Q5T200) 0.063
ZNF609 (UniProt O15014) -0.044
ZC3H11A (UniProt O75152) -0.077
VPS28 (UniProt Q9UK41) -0.034
ZMYM4 (UniProt Q5VZL5) -0.089
ZNF217 (UniProt O75362) -0.076
YDJC (UniProt A8MPS7) 0.052
XPNPEP1 isoform 3 (UniProt Q9NQW7) 0.011
USP9X (UniProt Q93008) -0.114
UQCRC2 (UniProt P22695) 0.035
WRB (UniProt O00258) 0.114
ZBTB33 (UniProt Q86T24) -0.005
WDR62 isoform 4 (UniProt O43379) -0.132
XPO6 (UniProt Q96QU8) -0.09
VPS35L (UniProt Q7Z3J2) -0.083
YEATS4 (UniProt O95619) 0.004
YWHAQ (UniProt P27348) -0.021
VRK1 (UniProt Q99986) -0.096
ZC3HC1 (UniProt Q86WB0) -0.101
USP3 (UniProt Q9Y6I4) -0.154
VPS11 (UniProt Q9H270) -0.113
VPS16 (UniProt Q9H269) -0.082
WDR20 isoform 7 (UniProt Q8TBZ3) -0.035
VAV3 isoform 4 (UniProt Q9UKW4) -0.202
WRNIP1 (UniProt Q96S55) -0.229
UNC13D (UniProt Q70J99) -0.117
VARS (UniProt P26640) -0.086
UTP18 (UniProt Q9Y5J1) -0.05

compound: CNC(=O)C1=CC=CC=C1NC2=NC(=NC=C2Cl)NC3=C(C=C(C=C3)N4CCOCC4)OC; test: as above
Method in brief: as §1

log2 fold change, inactive:
YES1 (UniProt P07947) -0.003
XAB2 (UniProt Q9HCS7) 0.012
VCPIP1 (UniProt Q96JH7) -0.01
ZC3H13 (UniProt Q5T200) -0.073
ZNF609 (UniProt O15014) 0.02
ZC3H11A (UniProt O75152) 0.076
VPS28 (UniProt Q9UK41) 0
ZMYM4 (UniProt Q5VZL5) -0.015
ZNF217 (UniProt O75362) 0.009
YDJC (UniProt A8MPS7) 0.014
XPNPEP1 isoform 3 (UniProt Q9NQW7) 0.029
USP9X (UniProt Q93008) 0.016
UQCRC2 (UniProt P22695) -0.013
WRB (UniProt O00258) 0.029
ZBTB33 (UniProt Q86T24) -0.178
WDR62 isoform 4 (UniProt O43379) 0.012
XPO6 (UniProt Q96QU8) -0.048
VPS35L (UniProt Q7Z3J2) 0.015
YEATS4 (UniProt O95619) 0.012
YWHAQ (UniProt P27348) -0.006
VRK1 (UniProt Q99986) 0.008
ZC3HC1 (UniProt Q86WB0) 0.018
USP3 (UniProt Q9Y6I4) -0.046
VPS11 (UniProt Q9H270) 0.023
VPS16 (UniProt Q9H269) 0.002
WDR20 isoform 7 (UniProt Q8TBZ3) 0.02
VAV3 isoform 4 (UniProt Q9UKW4) 0.032
WRNIP1 (UniProt Q96S55) 0.01
UNC13D (UniProt Q70J99) 0.014
VARS (UniProt P26640) 0.002
UTP18 (UniProt Q9Y5J1) 0.075
